Common to all, as to conditions: mRNA level, 48 h; actives raise or lower the signal
Read-out in test [1]: Lipase C (LIPC), LIPC (gene 3990)
As to the kind of experiment: LTEA_HepaRG_LIPC: Life Technologies and Expression Analysis (LTEA) Assay for Lipase C (LIPC) using HepaRG (AID 2283514). In short, it runs like this:
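HepaRG cells, 48 h after plating, treated in duplicate for 48 h in serum-free induction medium over 8 half-log concentrations from 100 uM, 0.5% DMSO. LIPC mRNA by TaqMan qRT-PCR normalized to ACTB/GAPDH/POLR2A; bidirectional fit versus DMSO.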

Read-out in test [2]: MicroRNA 122 (MIR122), gene 406906
Nature of the test: LTEA_HepaRG_MIR122: Life Technologies and Expression Analysis (LTEA) Assay for MicroRNA 122 (MIR122) using HepaRG (AID 2283516). Further: the transcript read is the microRNA miR-122. An outline of the steps:
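Differentiated human HepaRG cells were exposed 48 h in serum-free induction medium to eight half-log concentrations (top 100 uM, 0.5% DMSO). Transcript level was measured by TaqMan qRT-PCR, normalized to ACTB, GAPDH and POLR2A, and fitted bidirectionally versus DMSO.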

Read-out in test [3]: matrix metalloproteinase-10 (MMP10), MMP10 (gene 4319)
Nature of the test: LTEA_HepaRG_MMP10: Life Technologies and Expression Analysis (LTEA) Assay for matrix metalloproteinase-10 (MMP10) using HepaRG (AID 2283517). An outline of the steps: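 Differentiated HepaRG cells in serum-free induction medium exposed 48 h in duplicate to 8-point half-log series up to 100 uM in 0.5% DMSO. mRNA quantified by qRT-PCR, normalised to ACTB, GAPDH, POLR2A; bidirectional fit versus DMSO.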

Read-out in the next test: MYC, MYC (gene 4609)
Nature of the test: LTEA_HepaRG_MYC: Life Technologies and Expression Analysis (LTEA) Assay for MYC using HepaRG (AID 2283518). In short, it runs like this: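 Expression changes were scored by TaqMan qRT-PCR with ACTB, GAPDH and POLR2A normalization. Cultures in serum-free induction medium received duplicate 8-point concentration series, highest 100 uM, for 48 h; DMSO (0.5%) served as baseline.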

Read-out in test [4]: matrix metalloproteinase-3 (MMP3), MMP3 (gene 4314)
As to the kind of experiment: LTEA_HepaRG_MMP3: Life Technologies and Expression Analysis (LTEA) Assay for matrix metalloproteinase-3 (MMP3) using HepaRG (AID 2283519). An outline of the steps:
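HepaRG cells (~100,000/well) in serum-free induction medium were dosed in duplicate for 48 h with an 8-point half-log series from 100 uM, 0.5% DMSO. MMP3 mRNA was quantified by Fluidigm TaqMan qRT-PCR, normalized to three housekeeping genes.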

Read-out in test [5]: Paternally Expressed 10 (PEG10), PEG10 (gene 23089)
As to the kind of experiment: LTEA_HepaRG_PEG10: Life Technologies and Expression Analysis (LTEA) Assay for Paternally Expressed 10 (PEG10) using HepaRG (AID 2283520). An outline of the steps:
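Differentiated HepaRG cells, plated 48 h then switched to serum-free induction medium, were exposed in duplicate for 48 h to eight half-log concentrations topping at 100 uM in 0.5% DMSO. PEG10 mRNA was quantified by TaqMan qRT-PCR, normalised to ACTB, GAPDH and POLR2A.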

Read-out in test [6]: Nuclear factor NF-kappa-B p105 subunit (Homo sapiens) (UniProt P19838)
Nature of the test: LTEA_HepaRG_NFKB1: Life Technologies and Expression Analysis (LTEA) Assay for Nuclear Factor Kappa B Subunit 1 (NFKB1) using HepaRG (AID 2283521).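 Further: TaqMan qRT-PCR transcript normalised to ACTB GAPDH and POLR2A housekeeping genes.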 In short, it runs like this: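 Differentiated human HepaRG cells in serum-free induction medium with 0.5% DMSO were exposed for 48 h to eight half-log concentrations, top 100 uM, in duplicate. NFKB1 mRNA measured by Fluidigm TaqMan qRT-PCR, normalised to ACTB, GAPDH and POLR2A; bidirectional fit versus DMSO.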

Read-out in test [7]: Phosphatase and tensin (PTEN), PTEN (gene 5728)
As to the kind of experiment: LTEA_HepaRG_PTEN: Life Technologies and Expression Analysis (LTEA) Assay for Phosphatase and tensin (PTEN) using HepaRG (AID 2283523). An outline of the steps: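 HepaRG cells, 48 h after plating, exposed in duplicate for 48 h in serum-free induction medium to 8 half-log concentrations up to 100 uM (0.5% DMSO). PTEN mRNA by qRT-PCR, normalized to ACTB, GAPDH, POLR2A; bidirectional fit versus DMSO.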

Read-out in test [8]: Protein phosphatase 2A (PPP2R4), PTPA (gene 5524)
As to the kind of experiment: LTEA_HepaRG_PPP2R4: Life Technologies and Expression Analysis (LTEA) Assay for Protein phosphatase 2A (PPP2R4) using HepaRG (AID 2283522). In short, it runs like this:
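Differentiated HepaRG cells in serum-free induction medium were exposed in duplicate for 48 h to eight concentrations, top 100 uM with half-log dilutions, in 0.5% DMSO. PPP2R4 mRNA was quantified by TaqMan qRT-PCR, normalized to ACTB, GAPDH and POLR2A.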

Activity calls are given as the source filed them. How the source made its calls: active means hit-call score of the fitted dose curve at least 0.9, where 1 is the maximum; inactive means score below 0.9.

As a reminder, the AC50 is the concentration giving half of the maximal activity seen.

Chain of Nuclear factor NF-kappa-B p105 subunit (Homo sapiens) (P19838 whole entry, looked up): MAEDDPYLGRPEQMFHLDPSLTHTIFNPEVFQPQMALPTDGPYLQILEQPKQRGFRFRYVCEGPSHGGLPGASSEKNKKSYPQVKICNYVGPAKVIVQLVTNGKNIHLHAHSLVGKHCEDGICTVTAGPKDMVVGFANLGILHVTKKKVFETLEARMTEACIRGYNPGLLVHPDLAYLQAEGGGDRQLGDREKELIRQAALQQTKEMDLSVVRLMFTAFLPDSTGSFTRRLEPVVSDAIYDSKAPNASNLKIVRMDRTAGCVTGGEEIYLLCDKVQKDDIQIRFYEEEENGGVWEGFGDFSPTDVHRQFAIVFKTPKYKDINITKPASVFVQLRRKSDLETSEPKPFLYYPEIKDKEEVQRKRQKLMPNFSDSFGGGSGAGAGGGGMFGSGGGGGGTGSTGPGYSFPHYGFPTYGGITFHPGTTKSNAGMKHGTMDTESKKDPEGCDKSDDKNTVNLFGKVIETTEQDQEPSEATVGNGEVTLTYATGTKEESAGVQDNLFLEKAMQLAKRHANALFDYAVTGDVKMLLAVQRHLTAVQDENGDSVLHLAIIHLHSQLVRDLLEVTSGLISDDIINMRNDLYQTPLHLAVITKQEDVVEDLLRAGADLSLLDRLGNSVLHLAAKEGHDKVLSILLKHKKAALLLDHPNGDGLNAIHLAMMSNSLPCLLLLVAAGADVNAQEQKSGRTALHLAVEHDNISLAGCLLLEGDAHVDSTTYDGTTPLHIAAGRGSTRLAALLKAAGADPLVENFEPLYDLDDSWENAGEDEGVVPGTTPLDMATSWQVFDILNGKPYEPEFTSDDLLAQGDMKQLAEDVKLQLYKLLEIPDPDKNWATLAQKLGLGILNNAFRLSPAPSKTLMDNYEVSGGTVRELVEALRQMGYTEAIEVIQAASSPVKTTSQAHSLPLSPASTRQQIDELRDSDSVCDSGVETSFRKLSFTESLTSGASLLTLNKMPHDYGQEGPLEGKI

In the case of `CCNc1nc(N)nc(Cl)n1`, the outcome is “inactive” in test [1]; “inactive” in test [2]; “inactive” in test [3]; “inactive” with MYC, MYC (gene 4609); “inactive” in [4]; “inactive” in test [5]. Further, the call in test [6] and in test [7] was inactive.
For the molecule `c1ccc(Nc2ccccc2)cc1`, the outcome in test [1] is “inactive”; in test [2] it was “inactive”; in test [3] it was “inactive”; with MYC, MYC (gene 4609), “inactive”; in [4], “inactive”; in [5], “inactive”. For the same molecule, the outcome in test [6] and in test [7] was inactive.
For the molecule `COc1c(Cl)ccc(Cl)c1C(=O)O`, the outcome in [1] was “inactive”; in test [2], “inactive”; in test [3] it was “inactive”; with MYC, MYC (gene 4609) it was “inactive”; in [4] it was “inactive”; in test [5] it was “inactive”. The result in test [7] was inactive.
As to `CCCN(CCC)C(=O)SCC`, the outcome in test [1] is “inactive”; in test [2], “inactive”; in test [3], “inactive”; in the test with MYC, MYC (gene 4609), “inactive”; in [4], “inactive”; in test [5] it was “inactive”. Also, the result in test [8] and in test [7] was inactive.
On to `CCOC(=O)c1ccc(O)cc1`, for which the outcome in test [1] is “inactive”; in test [2], “inactive”; in test [3], “inactive”; with MYC, MYC (gene 4609) it was “inactive”; in [4] it was “inactive”; in test [5], “inactive”. For the same molecule, in [7], the result was inactive.
As for `Oc1ccc(C(c2ccc(O)cc2)C(Cl)(Cl)Cl)cc1`, the AC50 is 78.8 µM (active) in test [1]; 87.5 µM (active) in test [2]; 78.6 µM (active) in test [3]; 78 µM (active) with MYC, MYC (gene 4609); 90.5 µM (active) in test [4]; 74.8 µM (active) in [5]. Besides, in test [7], the AC50 is 76.9 µM (active).
In the case of `CC(=O)[C@H]1CC[C@H]2[C@@H]3CCC4=CC(=O)CC[C@]4(C)[C@H]3CC[C@]12C`, the AC50 in test [1] was 34.6 µM (active); in test [2] it was 32.3 µM (active); in test [3], 61.9 µM (active); with MYC, MYC (gene 4609) it was 34.3 µM (active); in [4], 66 µM (active); in test [5], 7.52 µM (active). Further, the AC50 in [7] was 87.5 µM (active).
As to `COC(=O)c1ccccc1C(=O)O`, the outcome in [1] is “inactive”; in test [2] it was “inactive”; in test [3], “inactive”; with MYC, MYC (gene 4609), “inactive”; in test [4] it was “inactive”; in [5], “inactive”. The molecule was classed as inactive in [6] and in [7].
`CC(C)(C)[C@@H](O)[C@@H](Cc1ccc(Cl)cc1)n1cncn1`: the outcome is “inactive” in [1]; “inactive” in [2]; “inactive” in test [3]; “inactive” with MYC, MYC (gene 4609); “inactive” in test [5]; “inactive” in test [6]. Also, the call in [8] and in test [7] was inactive.
As to `CC(C)CCCCCCc1ccc(O)cc1`, the outcome in [1] is “inactive”; in test [2], “inactive”; in test [3] it was “inactive”; in the test with MYC, MYC (gene 4609), “inactive”; in test [4] it was “inactive”; in test [5], “inactive”. For the same molecule, the molecule was called inactive in test [6] and in [7].
Regarding `Cc1nn(C)c(Oc2ccccc2)c1C=NOCc1ccc(C(=O)OC(C)(C)C)cc1`, the AC50 was 24.2 µM (active) in test [1]; 30.3 µM (active) in [2]; 50 µM (active) in test [3]; 8.62 µM (active) with MYC, MYC (gene 4609); 34.4 µM (active) in test [4]; 1.15 µM (active) in test [5]. Moreover, the outcome in [7] was inactive.
Consider `OB(O)O`, for which the outcome is “inactive” in [1]; “inactive” in [2]; “inactive” in test [3]; “inactive” with MYC, MYC (gene 4609); “inactive” in test [4]; “inactive” in [5]. Further, the call in test [8] and in test [7] was inactive.
`C#C[C@]1(O)CC[C@H]2[C@@H]3CCC4=CC(=O)CC[C@@H]4[C@H]3CC[C@@]21CC`: the outcome was “inactive” in test [1]; “inactive” in test [2]; “inactive” in test [3]; “inactive” with MYC, MYC (gene 4609); “inactive” in test [4]; “inactive” in test [6]. In addition, in test [7], the outcome was inactive. Moreover, the AC50 in test [5] was 2.38 µM (active).
With `COC(=O)c1ccc(I)cc1S(=O)(=O)NC(=O)Nc1nc(C)nc(OC)n1`, the outcome in test [1] was “inactive”; in test [2], “inactive”; in [3], “inactive”; in the test with MYC, MYC (gene 4609) it was “inactive”; in [4] it was “inactive”; in [5], “inactive”. For the same molecule, in test [7], the result was inactive.

Source of the values: PubChem BioAssay (EPA / NIEHS).
